# Experimental data taken from the supplement of paper PMC10646978.
# ± gives the standard deviation.
# Experiments:
# Details in all cases: modulator concentration 10 µM
# [1] = system: RAW-Dual (murine macrophage reporter line); assay: NF-kB reporter (SEAP) activity fold change vs agonist alone; higher = enhanced NF-kB activity
# Procedure, shortened: (§1)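 In 384-well plates holding 50 000 RAW-Dual murine macrophage reporter cells per well, compound at 10 μM final was pre-incubated for 1 hour at 37 °C, after which a PRR agonist was added overnight. Supernatant SEAP read with QUANTI-Blue at 620 nm absorbance reported NF-κB, and Lucia luciferase read with QUANTI-Luc luminescence reported IRF. Fold change values come from dividing each reporter signal by the mean of agonist-only control wells on the same plate, averaged over replicate plates with propagated errors.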
# [2] = system: RAW-Dual (murine macrophage reporter line); assay: IRF reporter (Lucia luciferase) activity fold change vs agonist alone; higher = enhanced IRF activity
# Procedure, shortened: as §1
# [3] = system: RAW-Dual (murine macrophage reporter line); assay: viability score (confluency relative to resting cells, overnight) (fraction); higher = more viable, active = viable (0.7 or more)
# Procedure, shortened: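 In 384-well plates, RAW-Dual macrophages received compound at a final 10 μM overnight. Two confluency masks were then made with IncuCyte software from IncuCyte images of all imaged wells. The viability score is defined as confluency relative to resting cells. Passing the cutoff required both masks to lie above 70% of resting cells.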
# [4] = agonist: CpG ODN 1826 0.5 ug/mL
Compound,"NF-kB reporter [1, 4]",NF-kB reporter ([1]; agonist: LPS 0.1 ug/mL),NF-kB reporter ([1]; agonist: MPLA […]),IRF reporter ([2]; agonist: 3'3'-cGAMP 10 ug/mL),IRF reporter ([2]; agonist: LPS 0.1 ug/mL),IRF reporter ([2]; agonist: MPLA […]),viability score [3]
CN(CCO)c1ccc2nonc2c1[N+](=O)[O-],1.39 ± 0.085,1.18 ± 0.11,1.33 ± 0.087,0.886 ± 0.034,1.28 ± 0.086,0.996 ± 0.088,1 (active)
CCOc1ccccc1OCCCCOc1cccc(Br)c1,0.728 ± 0.06,1.05 ± 0.075,0.968 ± 0.067,1.19 ± 0.031,1.49 ± 0.24,1.2 ± 0.2,1 (active)
CCOC(=O)[C@@H](N)Cc1ccc(-c2cc(O[C@H](c3ccc(Cl)cc3-n3ccc(C)n3)C(F)(F)F)nc(N)n2)cc1.O=C(O)CNC(=O)c1ccccc1,0.504 ± 0.06,0.512 ± 0.053,0.937 ± 0.11,0.734 ± 0.043,0.787 ± 0.026,3.54 ± 0.34,0.119 (inactive)
COc1ccc2c(c1)c(CC(=O)O)c(C)n2C(=O)c1ccc(Cl)cc1,1.23 ± 0.21,1.06 ± 0.16,0.951 ± 0.054,1.05 ± 0.034,1.25 ± 0.14,1.29 ± 0.1,1 (active)
CC(=NN1CCN(Cc2cccc3ccccc23)CC1)c1ccc(O)cc1,0.841 ± 0.062,0.886 ± 0.079,0.988 ± 0.026,0.849 ± 0.031,0.946 ± 0.1,0.963 ± 0.14,0.996 (active)
CCC1=C(C)CN(C(=O)NCCc2ccc(S(=O)(=O)NC(=O)N[C@H]3CC[C@H](C)CC3)cc2)C1=O,1.08 ± 0.085,1.08 ± 0.062,1.03 ± 0.066,1.22 ± 0.23,0.95 ± 0.067,0.915 ± 0.14,0.996 (active)
CC12CC3CC(C)(C1)CC(CNC(=O)c1ccc([N+](=O)[O-])cc1)(C3)C2,1.1 ± 0.1,0.895 ± 0.065,0.957 ± 0.09,0.999 ± 0.032,1.38 ± 0.22,1.48 ± 0.37,1 (active)
N#Cc1ccnc(N2C(=O)CC[C@H]2C(=O)N(c2cncc(F)c2)[C@H](C(=O)NC2CC(F)(F)C2)c2ccccc2Cl)c1,1.26 ± 0.3,1.04 ± 0.07,1.26 ± 0.08,1.09 ± 0.055,1.28 ± 0.2,1.17 ± 0.12,1 (active)
CCCN(CCC)CCc1cccc2c1CC(=O)N2.Cl,0.998 ± 0.079,0.945 ± 0.046,1.03 ± 0.074,0.926 ± 0.071,0.925 ± 0.037,0.912 ± 0.083,0.997 (active)
Cn1c2c(c3ccccc31)CCCC2NC=O (stereo not drawn),0.787 ± 0.061,0.931 ± 0.06,1.03 ± 0.09,0.93 ± 0.042,1.36 ± 0.082,1.44 ± 0.14,1 (active)
O=C(Nc1ccc(NS(=O)(=O)c2ccc(Cl)cc2)cc1)c1ccccc1,1 ± 0.082,1.03 ± 0.091,0.911 ± 0.07,0.977 ± 0.03,1.26 ± 0.091,0.955 ± 0.3,1.02 (active)
COC(CNC(=O)C(C)(C)Oc1ccc(Cl)cc1)c1cccc(F)c1 (stereo not drawn),1.27 ± 0.39,1.07 ± 0.055,1.14 ± 0.081,0.96 ± 0.035,0.959 ± 0.16,1.04 ± 0.18,0.973 (active)
Oc1ccc(N=Cc2ccccc2O)cc1,1.35 ± 0.17,1.24 ± 0.086,1.51 ± 0.1,0.491 ± 0.11,0.733 ± 0.043,0.839 ± 0.14,0.584 (inactive)
CC(C)c1nc(CN(C)C(=O)N[C@@H](CCN2CCOCC2)C(=O)N[C@H](CC[C@H](Cc2ccccc2)NC(=O)OCc2cncs2)Cc2ccccc2)cs1,1.29 ± 0.073,0.959 ± 0.076,1.14 ± 0.036,0.687 ± 0.032,0.842 ± 0.11,0.839 ± 0.18,1 (active)
O=S(=O)(Nc1cccc2cccnc12)c1ccccc1,0.961 ± 0.13,0.597 ± 0.097,0.659 ± 0.053,1.04 ± 0.081,5.63 ± 1,1.32 ± 0.29,0.745 (active)
Br.COc1ccc2c3c1OC1CC(O)C=CC31CCN(C)C2 (stereo not drawn),1.06 ± 0.082,0.892 ± 0.095,1.04 ± 0.1,1 ± 0.04,1.34 ± 0.18,1.43 ± 0.27,0.999 (active)
OCCN1CCN(C(c2cccs2)c2ccc3cccnc3c2O)CC1 (stereo not drawn),1.95 ± 0.14,0.699 ± 0.036,0.66 ± 0.048,0.759 ± 0.049,0.332 ± 0.027,0.26 ± 0.021,0.155 (inactive)
Cc1cc(C(=O)NCc2sc(-c3ccccc3Cl)nc2C)c(C)o1,0.883 ± 0.039,1 ± 0.081,1.09 ± 0.061,0.98 ± 0.047,1.11 ± 0.25,1.27 ± 0.44,0.984 (active)
COc1cc(Nc2ncc(F)c(Nc3ccc4c(n3)N(COP(=O)(O)O)C(=O)C(C)(C)O4)n2)cc(OC)c1OC,0.724 ± 0.063,0.825 ± 0.072,1.12 ± 0.1,0.869 ± 0.098,1.18 ± 0.22,1.25 ± 0.35,0.931 (active)
CCOC(=O)C1=C(C)NC(C)=C(C(=O)OC)C1c1ccc(C)cc1 (stereo not drawn),0.782 ± 0.069,0.743 ± 0.062,1.2 ± 0.046,0.815 ± 0.13,0.914 ± 0.039,1.34 ± 0.087,0.935 (active)
Clc1ccc(C=NNc2cc(N3CCCC3)nc(N3CCCC3)n2)c(Cl)c1,0.988 ± 0.076,0.983 ± 0.081,0.987 ± 0.1,0.99 ± 0.062,1.21 ± 0.15,1.31 ± 0.25,1.04 (active)
CCCC(=O)OCOC(=O)C1=C(C)NC(C)=C(C(=O)OC)C1c1cccc(Cl)c1Cl (stereo not drawn),0.752 ± 0.068,0.888 ± 0.064,1.07 ± 0.11,0.995 ± 0.048,1.18 ± 0.14,1.16 ± 0.16,1 (active)
CN1CCC(=C2c3ccccc3CCc3sccc32)CC1.O=C(O)CC(O)C(=O)O,0.574 ± 0.054,0.705 ± 0.035,0.868 ± 0.094,0.692 ± 0.036,1.09 ± 0.073,1 ± 0.12,0.385 (inactive)
COc1ccccc1-n1ncc2c(C)nnc(SCC(=O)NCc3ccccc3Cl)c21,0.739 ± 0.33,0.987 ± 0.077,0.761 ± 0.19,0.781 ± 0.13,0.882 ± 0.15,0.781 ± 0.15,0.944 (active)
